The values below come from PubChem BioAssay (Tox21).

Where “and” joins values, the source holds several entries; their conditions need not be identical. Equal entries are not always repeated. Results filed as inconclusive are left out. Some compounds were tested as several samples or in several runs, with calls that do not always agree. Calls of active or inactive are those of the source. Unless noted, calls come from the whole dose curve; as a rule, active = well fitted curve in the direction sought with a large enough effect in the repeat runs; inconclusive = weak or mixed curves; inactive = no such curve, though single readings can be large; an effect the other way counts as inactive or inconclusive.

Experiment [1] in a line: qHTS assay to identify small molecule antagonists of the peroxisome proliferator-activated receptor delta (PPARd) signaling pathway - cell viability counter screen (AID 743213). Note: nearly all actives have a fitted effect of over 50% in size. Note: potency is the fitted concentration of half-maximal effect. In short, it runs like this: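 PPARd-bla HEK293H cells were treated with compounds plus agonist L165041 (300 nM final) for 17 h at 37 C. Viability was then read in the same wells by CellTiter-Glo luminescence after 30 min at room temperature.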
A general note: qHTS replaces the single test concentration by a dilution series.

Experiment [2] is described as follows: qHTS assay to identify small molecule agonists of the farnesoid-X-receptor (FXR) signaling pathway - cell viability counter screen (AID 743218). Note: nearly all actives have a fitted effect of over 45% in size. Note: potency is the fitted concentration of half-maximal effect. In short, it runs like this: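 Same-well cytotoxicity check on FXR-UAS-bla HEK 293T cells: 5 h attachment, 16 h compound at 37 C, CellTiter-Glo luminescence read at room temperature after 30 min.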
In experiment [3] the target is Bile acid receptor (Homo sapiens) (UniProt Q96RI1). Description: qHTS assay to identify small molecule agonists of the farnesoid-X-receptor (FXR) signaling pathway (AID 743220; active = well fitted activation curve with a large enough effect in the signal ratio in the repeat runs, not every such curve was filed as active; the % refers to the signal ratio; note: % is set by controls: 0 for no effect and ±100 for the full control effect). The gist of the method: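 FXR-UAS-bla HEK 293T cells carrying a UAS-driven beta-lactamase reporter were plated for 5 h at 37C/5% CO2, then exposed to DMSO-dissolved Tox21 10K compounds for 16 h at 37C. A LiveBLAzer B/G FRET substrate was loaded for 2 h at room temperature before fluorescence reading.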
Sequence of Bile acid receptor (Homo sapiens) (Q96RI1 whole entry, looked up): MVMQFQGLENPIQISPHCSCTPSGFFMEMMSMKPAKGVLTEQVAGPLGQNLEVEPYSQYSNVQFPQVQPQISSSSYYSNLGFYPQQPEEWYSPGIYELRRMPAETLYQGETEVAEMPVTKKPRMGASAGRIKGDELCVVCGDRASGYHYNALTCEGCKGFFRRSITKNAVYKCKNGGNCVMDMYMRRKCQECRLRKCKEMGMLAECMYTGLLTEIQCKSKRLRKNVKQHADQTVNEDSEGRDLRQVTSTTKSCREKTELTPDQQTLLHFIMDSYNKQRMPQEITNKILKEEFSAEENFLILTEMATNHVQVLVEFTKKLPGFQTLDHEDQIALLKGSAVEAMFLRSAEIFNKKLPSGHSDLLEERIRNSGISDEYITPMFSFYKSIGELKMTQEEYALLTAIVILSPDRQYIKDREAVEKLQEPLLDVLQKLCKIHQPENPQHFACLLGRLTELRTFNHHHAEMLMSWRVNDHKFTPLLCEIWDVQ

Experiment [4] in a line: qHTS assay to identify small molecule antagonists of the farnesoid-X-receptor (FXR) signaling pathway - cell viability counter screen (AID 743221; active = well fitted cell-killing curve with a large enough effect in the repeat runs, not every such curve was filed as active; note: nearly all actives have a fitted effect of over 50% in size; note: potency is the fitted concentration of half-maximal effect). The gist of the method:
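HEK 293T FXR-bla cells, 5 h pre-incubation; compound + CDCA 50 uM final, 16 h, 37 C; beta-lactamase FRET read first, then CellTiter-Glo luminescence, 30 min RT.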

Experiment [5] in a line: qHTS assay to identify small molecule agonists of the vitamin D receptor (VDR) signaling pathway - cell viability counter screen (AID 743224). Note: nearly all actives have a fitted effect of over 50% in size. Note: potency is the fitted concentration of half-maximal effect. The gist of the method:
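Counter screen for cytotoxicity: VDR-bla cells at 2,000 cells/well, 16 h compound exposure, then CellTiter-Glo luminescence after the beta-lactamase measurement.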

A short description of experiment [6]: qHTS assay to identify small molecule antagonists of the vitamin D receptor (VDR) signaling pathway - cell viability counter screen (AID 743225). Note: nearly all actives have a fitted effect of over 50% in size. Note: potency is the fitted concentration of half-maximal effect. The gist of the method: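 Viability counter screen run in the same wells as the beta-lactamase reporter assay: HEK 293T VDR-UAS-bla cells, 16 h compound exposure at 37C with 3 nM (final) 1-alpha,25-dihydroxyvitamin D3. CellTiter-Glo luminescence, 30 min, room temperature.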

Experiment [7] is described as follows: qHTS assay to identify small molecule agonists of the endoplasmic reticulum stress response signaling pathway - cell viability counter screen (AID 1159517; calls by dose curve; note: nearly all actives have a fitted effect of over 50% in size; note: potency is the fitted concentration of half-maximal effect). The gist of the method: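 In parallel with the ESRE reporter read, cytotoxicity was scored by CellTiter-Glo luminescence (30 min, room temperature) on HeLa ESRE-bla cells dosed for 5 hr.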
Experiment [8] in a line: qHTS assay to identify small molecule antagonists of the retinoid-related orphan receptor gamma (ROR-gamma) signaling pathway - cell viability counter screen (AID 1159520). Note: nearly all actives have a fitted effect of over 50% in size. Note: potency is the fitted concentration of half-maximal effect. In short, it runs like this: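 Tet-on ROR gamma CHO cells were given compounds for 2 hr, then doxycycline hyclate at 1 uM final, and incubated 16 hr at 37 C. Viability was measured as ATP content by CellTiter-Glo luminescence.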

The target of experiment [9] is Nuclear receptor ROR-gamma (Homo sapiens) (UniProt P51449). Kind of experiment: qHTS assay to identify small molecule antagonists of the retinoid-related orphan receptor gamma (ROR-gamma) signaling pathway (AID 1159521; note: nearly all actives have a fitted effect of over 50% in size; note: potency is the fitted concentration of half-maximal effect). In short, it runs like this: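 Luminescence readout (ONE-Glo, 30 min RT) after 16 h doxycycline induction; loss of signal scored as antagonism. CHO cells with TET-inducible RORγ and RORE-LUC reporter; compounds added 2 h before 1 uM final doxycycline.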

The nature of experiment [10]: qHTS assay to identify small molecule agonists of the AP-1 signaling pathway - cell viability counter screen (AID 1159525; calls by dose curve; note: nearly all actives have a fitted effect of over 55% in size; note: potency is the fitted concentration of half-maximal effect). In short, it runs like this: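 Same-well cytotoxicity counter screen of the Tox21 10K library in ME-180 cells. The readout is ATP-dependent luminescence after 5 h compound treatment. Data are normalised to DMSO and tetra n-octyl ammonium bromide controls.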

Experiment [11] in a line: qHTS assay to identify small molecule agonists of the RXR signaling pathway - cell viability counter screen (AID 1159529). Note: nearly all actives have a fitted effect of over 50% in size. Note: potency is the fitted concentration of half-maximal effect. In short, it runs like this: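 Luminescence from CellTiter-Glo (30 min, RT) measured viability in the same wells as the beta-lactamase reporter readout. Cells: GeneBLAzer RXR-alpha HEK 293T, 2% charcoal-stripped FBS. Compound exposure 16 hr, 37 C.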

The target of experiment [12] is Vitamin D3 receptor (Homo sapiens) (UniProt P11473). Description: qHTS assay to identify small molecule agonists of the vitamin D receptor (VDR) signaling pathway (AID 743222; calls by dose curve; note: % is set by controls: 0 for no effect and ±100 for the full control effect). The gist of the method: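 Using LiveBLAzer B/G FRET detection, agonism was scored in VDR-bla cells exposed overnight (16 h, 37C) to DMSO-dissolved compounds; substrate incubation was 2 h at room temperature.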
Sequence of Vitamin D3 receptor (Homo sapiens) (P11473 whole entry, looked up): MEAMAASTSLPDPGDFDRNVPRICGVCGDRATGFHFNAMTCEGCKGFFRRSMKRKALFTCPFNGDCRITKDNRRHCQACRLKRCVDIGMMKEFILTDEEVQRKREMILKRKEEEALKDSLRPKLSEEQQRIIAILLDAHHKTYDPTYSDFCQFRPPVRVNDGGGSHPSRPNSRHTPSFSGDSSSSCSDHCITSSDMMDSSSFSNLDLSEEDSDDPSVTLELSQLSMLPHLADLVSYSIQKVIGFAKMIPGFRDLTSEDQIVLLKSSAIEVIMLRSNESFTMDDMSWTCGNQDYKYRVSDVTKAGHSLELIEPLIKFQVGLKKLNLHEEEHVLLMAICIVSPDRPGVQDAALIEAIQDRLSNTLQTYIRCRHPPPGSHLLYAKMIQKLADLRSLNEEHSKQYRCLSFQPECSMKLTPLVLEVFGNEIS

Experiment [13] has the same target. Description: qHTS assay to identify small molecule antagonists of the vitamin D receptor (VDR) signaling pathway (AID 743223; active = well fitted inhibition curve with a large enough effect in the signal ratio in the repeat runs, not every such curve was filed as active; the % refers to the signal ratio; note: % is set by controls: 0 for no effect and ±100 for the full control effect). In short, it runs like this:
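Beta-lactamase reporter read-out: FRET substrate fluorescence after 2 h at room temperature, following 16 h exposure of VDR-bla cells to test compound plus 3 nM (final) 1alpha,25-dihydroxyvitamin D3 agonist at 37C.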

Experiment [14] is described as follows: qHTS assay to identify small molecule agonists of the endoplasmic reticulum stress response signaling pathway (AID 1159516; active = well fitted activation curve with a large enough effect in the signal ratio in the repeat runs, not every such curve was filed as active; the % refers to the signal ratio; note: % is set by controls: 0 for no effect and ±100 for the full control effect). In short, it runs like this: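 For this screen, HeLa cells stably carrying beta-lactamase under the ER stress response element received test compounds, positive controls or DMSO for 5 hr at 37 C; B/G FRET substrate was then added and dual-wavelength emission recorded.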

Experiment [15] can be described thus: qHTS assay to identify small molecule agonists of the AP-1 signaling pathway (AID 1159526; calls by dose curve; note: % is set by controls: 0 for no effect and ±100 for the full control effect).
The target of experiment [16] is Peroxisome proliferator-activated receptor delta (Homo sapiens) (UniProt Q03181). Kind of experiment: qHTS assay to identify small molecule antagonists of the peroxisome proliferator-activated receptor delta (PPARd) signaling pathway (AID 743215; active = well fitted inhibition curve with a large enough effect in the signal ratio in the repeat runs, not every such curve was filed as active; the % refers to the signal ratio). The gist of the method:
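Screen format: qHTS, antagonist mode. HEK293H PPARd-bla cells received compound and 300 nM L165041 (final), 17 h, 37 C. Beta-lactamase detected via FRET substrate fluorescence, 2 h, room temperature.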

The target of experiment [17] is Bile acid receptor (Homo sapiens) (UniProt Q96RI1). Kind of experiment: qHTS assay to identify small molecule antagonists of the farnesoid-X-receptor (FXR) signaling pathway (AID 743217; active = well fitted inhibition curve with a large enough effect in the signal ratio in the repeat runs, not every such curve was filed as active; the % refers to the signal ratio; note: potency is the fitted concentration of half-maximal effect). In short, it runs like this: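 Quantitative HTS, beta-lactamase reporter format: FXR-UAS-bla HEK 293T cells co-treated 16 h at 37 °C with compounds and 50 uM final chenodeoxycholic acid, then read by B/G FRET fluorescence.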

Experiment [18] has as its target Retinoic acid receptor RXR-alpha (Homo sapiens) (UniProt P19793). Description: qHTS assay to identify small molecule agonists of the RXR signaling pathway (AID 1159527; calls by dose curve; note: nearly all actives have a fitted effect of over 35% in size; note: potency is the fitted concentration of half-maximal effect). In short, it runs like this: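 Agonist mode; 9-cis retinoic acid positive control. HEK 293T UAS-bla reporter cells, 2% charcoal-stripped FBS, 16 hr compound exposure at 37 C/5% CO2. LiveBLAzer B/G FRET substrate 2 hr RT; ex 405, em 460/530 nm.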

In experiment [19] the target is Peroxisome proliferator-activated receptor delta (Homo sapiens) (UniProt Q03181). Description: qHTS assay to identify small molecule agonists of the peroxisome proliferator-activated receptor delta (PPARd) signaling pathway (AID 743212; calls by dose curve; note: potency is the fitted concentration of half-maximal effect). The gist of the method:
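Tox21 library screened in GeneBLAzer PPARd UAS-bla HEK293H cells. After compound treatment at 37 C, a FRET-based beta-lactamase substrate was applied for 2 h and fluorescence recorded.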

Sequence of Peroxisome proliferator-activated receptor delta (Homo sapiens) (Q03181 whole entry, looked up): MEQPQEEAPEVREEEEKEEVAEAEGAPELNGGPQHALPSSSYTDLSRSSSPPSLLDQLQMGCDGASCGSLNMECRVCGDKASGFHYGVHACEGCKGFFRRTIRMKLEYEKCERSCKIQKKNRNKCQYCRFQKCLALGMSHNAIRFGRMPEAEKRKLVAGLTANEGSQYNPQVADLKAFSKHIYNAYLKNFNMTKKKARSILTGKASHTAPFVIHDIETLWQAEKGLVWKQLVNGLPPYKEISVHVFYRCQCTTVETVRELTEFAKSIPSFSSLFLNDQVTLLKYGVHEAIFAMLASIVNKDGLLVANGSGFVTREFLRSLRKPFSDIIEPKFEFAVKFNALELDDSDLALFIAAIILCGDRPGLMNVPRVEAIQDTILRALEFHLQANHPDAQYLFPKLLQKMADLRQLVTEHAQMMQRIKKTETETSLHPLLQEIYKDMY
Sequence of Retinoic acid receptor RXR-alpha (Homo sapiens) (P19793 whole entry, looked up): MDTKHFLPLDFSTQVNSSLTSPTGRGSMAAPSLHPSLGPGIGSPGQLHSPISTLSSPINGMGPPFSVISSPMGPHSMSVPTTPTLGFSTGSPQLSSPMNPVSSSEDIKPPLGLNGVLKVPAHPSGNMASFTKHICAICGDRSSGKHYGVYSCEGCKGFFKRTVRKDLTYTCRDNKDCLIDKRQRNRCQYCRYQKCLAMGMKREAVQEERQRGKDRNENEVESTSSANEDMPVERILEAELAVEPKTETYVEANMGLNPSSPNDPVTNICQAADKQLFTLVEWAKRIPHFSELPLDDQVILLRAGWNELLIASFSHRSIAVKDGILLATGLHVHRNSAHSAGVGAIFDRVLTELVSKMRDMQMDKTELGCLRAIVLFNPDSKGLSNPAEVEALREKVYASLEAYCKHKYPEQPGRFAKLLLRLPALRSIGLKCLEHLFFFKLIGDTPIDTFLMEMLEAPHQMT

For the compound `Oc1c(Cl)cc(Cl)c(Cl)c1Cc1c(O)c(Cl)cc(Cl)c1Cl`, the Potency in [1] was 38.8 µM (active) and 24.5 µM (active); in experiment [2] it was 21.8 µM (active) and 24.5 µM (active); in experiment [4], 48.9 µM (active); in experiment [5], 24.5 µM (active) and 21.9 µM (active) and 2.66 µM (active); in experiment [6] it was 54.8 µM (active) and 27.5 µM (active) and 9.52 µM (active); in experiment [7] it was 17.3 µM (active) and 49 µM (active). For the same compound, the Potency in experiment [8] is 1.53 µM (active) and 1.93 µM (active) and 1.68 µM (active); in experiment [9], 966 nM (active) and 1.37 µM (active) and 841 nM (active); in experiment [10], 27.5 µM (active); in [11], 34.6 µM (active) and 49 µM (active) and 19 µM (active). The Potency entry in experiment [3] was “inactive”.

As to `CCC(CO)(CO)COCC(CC)(CO)CO`, the Potency result in [1], in experiment [2], in [4], in experiment [12], in [13] and in experiment [5] was “inactive” in each case. Also, the Potency result in experiment [6], in experiment [7], in [8], in experiment [9], in [10] and in experiment [15] was “inactive” in each case. Moreover, the Potency entry in experiment [11] is “inactive”. Besides, the compound was classed as inactive in [14].

As to `CC(C)C(=O)c1c(C(C)C)nn2ccccc12`, the Potency result in experiment [1], in experiment [16], in [17], in [2], in [3] and in experiment [4] was “inactive” in each case. Further, the Potency entry in experiment [13], in [5], in experiment [6], in experiment [7], in [8] and in experiment [9] was “inactive” in each case. Further, the Potency entry in experiment [10], in experiment [15] and in experiment [11] was “inactive” in each case. In experiment [14], the compound was classed as inactive. The Potency in experiment [18] was 23.9 µM (active).

On to `CCCCCCC(O)CCCCCCCCCCC(=O)O` (stereo unspecified), for which the Potency in experiment [19] is 21.9 µM (active); in experiment [17] it was “inactive and 34.7 µM (active)”; in experiment [5] it was 19.6 µM (active) and 11 µM (active). Further, the Potency result in experiment [16], in experiment [2], in experiment [7], in experiment [8], in experiment [10] and in experiment [18] was “inactive” in each case.

For `COc1nc(C)nc(Cl)c1NC1=NCCN1`, the Potency entry in experiment [19], in [1], in experiment [16], in experiment [2], in experiment [4] and in [12] was “inactive” throughout. The Potency entry in [13], in experiment [5], in experiment [6], in experiment [7], in experiment [8] and in experiment [9] was “inactive” each time. Further, the Potency entry in experiment [10], in [15] and in experiment [11] was “inactive” throughout. For the same compound, the compound was classed as inactive in [14].

Turning to `Cc1c(O)cccc1C(=O)N[C@@H](CSc1ccccc1)[C@H](O)CN1C[C@H]2CCCC[C@H]2C[C@H]1C(=O)NC(C)(C)C`, the Potency was 15.1 µM (active) and 23.7 µM (active) in [1]; 6.74 µM (active) and 26.6 µM (active) in experiment [2]; 19 µM (active) and 26.6 µM (active) in experiment [4]; 15.1 µM (active) and 26.6 µM (active) in experiment [5]; 23.9 µM (active) and 21.3 µM (active) in experiment [6]; 23.7 µM (active) and 9.44 µM (active) in experiment [9]. Also, the Potency entry in experiment [3], in [7], in experiment [10] and in [15] was “inactive” throughout.

On to `CCCCCCCCCCCCCCCCCl`, for which the Potency result in experiment [1], in experiment [2], in experiment [4], in experiment [12], in [13] and in [5] was “inactive” in each case. Besides, the Potency entry in experiment [6] and in [7] was “inactive” in each case. Moreover, the outcome in experiment [14] was inactive. Also, the activity, negative = cytotoxicity in [8] was 5.98% [at 19 µM] (inactive). In addition, the activity change, negative = inhibition in experiment [9] was 19.2% [at 19 µM] (inactive). In addition, in [10], the viability change, negative = cytotoxic was -12.8% [at 15.8 µM] (inactive). In addition, the activation in experiment [15] is -1.11% [at 15.8 µM] (inactive). Also, the activity change, negative = cytotoxicity in experiment [11] is 6.15% [at 15.8 µM] (inactive).

In the case of `CC(COc1ccccc1)N(CCCl)Cc1ccccc1` (stereo unspecified), the Potency result in [19], in [1], in [16], in [4], in experiment [12] and in experiment [13] was “inactive” in each case. The Potency result in experiment [5], in experiment [6], in experiment [7], in [10], in experiment [18] and in [11] was “inactive” throughout. In addition, the Potency in experiment [2] was 49 µM (active) and inactive; in [8], 49.1 µM (active) and 54.5 µM (active) and 29.8 µM (active); in [9] it was 49.1 µM (active) and inactive.
